According to PubChem BioAssay AID1159580 (chemical genetic matrix, 2015):
Hit rate of the full screen: of about 5,500 compounds, about 2,000 (36%) were called active. Inconclusive results (about 18%) are left out. No stated cut-off is given here; in the data, active means normalized growth mostly below about 0.91 (no sharp cut-off); inconclusive means no clear call, values can overlap the other calls; inactive means mostly above about 0.92. This is one part of the list.

Assay: chemical genetic growth profiling, strain panel (AID 1159580);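 further: tested at 20 µM; growth read once vehicle control cultures reached saturation at 30 °C; 1 = growth at the plate median or of vehicle wells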
Details: S. cerevisiae deletion strains, growth OD

Measured: normalized growth

OC[C@H]1OC([S-])[C@H](O)[C@@H](O)[C@@H]1O.[Au+] (some centres undefined)
inactive: locus YAL021C, strain ccr4, stronger effect = lower value 1.03 | locus YAL026C, strain drs2, stronger effect = lower value 1.03 | locus YAL030W, strain snc1, stronger effect = lower value 1.03 | locus YBL061C, strain skt5, stronger effect = lower value 1.02 | locus YBR009C, strain hhf1, stronger effect = lower value 1.02 | locus YBR023C, strain chs3, stronger effect = lower value 1.01 | locus YBR171W, strain sec66, stronger effect = lower value 1.01 | locus YBR231C, strain swc5, stronger effect = lower value 1.02 | locus YBR279W, strain paf1, stronger effect = lower value 1.01 | locus YCL011C, strain gbp2, stronger effect = lower value 1 | locus YCL016C, strain dcc1, stronger effect = lower value 1 | locus YCL069W, strain vba3, stronger effect = lower value 1.01 | locus YCR088W, strain abp1, stronger effect = lower value 1.01 | locus YDL005C, strain med2, stronger effect = lower value 1.02 | locus YDL040C, strain nat1, stronger effect = lower value 1.01 | locus YDR001C, strain nth1, stronger effect = lower value 1 | locus YDR069C, strain doa4, stronger effect = lower value 1.01 | locus YDR137W, strain rgp1, stronger effect = lower value 1.03 | locus YDR159W, strain sac3, stronger effect = lower value 1.06 | locus YDR195W, strain ref2 1.03 | locus YDR297W, strain sur2, stronger effect = lower value 1 | locus YDR334W, strain swr1, stronger effect = lower value 1.01 | locus YDR335W, strain msn5, stronger effect = lower value 1.02 | locus YDR392W, strain spt3, stronger effect = lower value 1.03 | locus YEL003W, strain gim4, stronger effect = lower value 1.01 | locus YEL037C, strain rad23, stronger effect = lower value 1.01 | locus YEL061C, strain CIN8 (second series), stronger effect = lower value 1.01 | locus YER015W, strain faa2, stronger effect = lower value 1.01 | locus YER016W, strain bim1, stronger effect = lower value 1.02 | locus YER111C, strain swi4, stronger effect = lower value 1.01 | locus YER155C, strain BEM2 (second series), stronger effect = lower value 1.05 | locus YFR010W, strain ubp6, stronger effect = lower value 1.02 | locus YGL167C, strain pmr1, stronger effect = lower value 1 | locus YGL173C, strain kem1, stronger effect = lower value 1.02 | locus YGL227W, strain vid30, stronger effect = lower value 1.01 | locus YGL240W, strain doc1, stronger effect = lower value 1.03 | locus YGL253W, strain hxk2, stronger effect = lower value 1.01 | locus YHR013C, strain ard1, stronger effect = lower value 1.02 | locus YHR027C, strain rpn1, stronger effect = lower value 0.992 | locus YHR030C, strain SLT2, stronger effect = lower value 1.05 | locus YHR079C, strain IRE1, stronger effect = lower value 1.1 | locus YHR142W, strain chs7, stronger effect = lower value 0.995 | locus YJL092W, strain hpr5, stronger effect = lower value 1.01 | locus YJL095W, strain BCK1 (second series), stronger effect = lower value 1.01 | locus YJL095W, strain BCK1, stronger effect = lower value 1.08 | locus YJL115W, strain asf1, stronger effect = lower value 1.01 | locus YJL129C, strain trk1, stronger effect = lower value 1.01 | locus YJL154C, strain vps35, stronger effect = lower value 1.01 | locus YJL164C, strain tpk1, stronger effect = lower value 1.01 | locus YJL166W, strain qcr8, stronger effect = lower value 1.02 | locus YJL187C, strain SWE1, stronger effect = lower value 1.02 | locus YJR066W, strain TOR1, stronger effect = lower value 0.998 | locus YKL160W, strain elf1, stronger effect = lower value 1 | locus YKR026C, strain gcn3, stronger effect = lower value 1.01 | locus YKR091W, strain srl3, stronger effect = lower value 1.01 | locus YLL001W, strain dnm1, stronger effect = lower value 1.01 | locus YLL026W, stronger effect = lower value 1.01 | locus YLL041C, strain sdh2, stronger effect = lower value 0.999 | locus YLR027C, strain aat2, stronger effect = lower value 1.02 | locus YLR221C, strain rsa3, stronger effect = lower value 1.01 | locus YLR258W, strain gsy2, stronger effect = lower value 1.01 | locus YLR262C, strain YPT6 (second series), stronger effect = lower value 1 | locus YLR320W, strain mms22, stronger effect = lower value 1.02 | locus YLR342W, strain FKS1, stronger effect = lower value 1.01 | locus YLR357W, strain rsc2, stronger effect = lower value 1.01 | locus YLR370C, strain arc18, stronger effect = lower value 1.01 | locus YLR384C, strain iki3, stronger effect = lower value 0.987 | locus YML120C, strain ndi1, stronger effect = lower value 1.02 | locus YMR058W, strain fet3, stronger effect = lower value 1.01 | locus YMR125W, strain sto1, stronger effect = lower value 1.02 | locus YMR129W, stronger effect = lower value 1.01 | locus YMR205C, strain PFK2, stronger effect = lower value 1.03 | locus YMR231W, strain pep5, stronger effect = lower value 1.01 | locus YNL071W, strain lat1, stronger effect = lower value 1 | locus YNL183C, strain NPR1, stronger effect = lower value 1.02 | locus YNL209W, strain ssb2, stronger effect = lower value 1 | locus YNL248C, strain rpa49, stronger effect = lower value 1.01 | locus YNL322C, strain KRE1 (second series), stronger effect = lower value 1.01 | locus YNR049C, strain mso1, stronger effect = lower value 0.997 | locus YOR001W, strain rrp6, stronger effect = lower value 1.02 | locus YOR070C, strain gyp1, stronger effect = lower value 1 | locus YOR080W, strain dia2, stronger effect = lower value 1.01 | locus YOR083W, strain WHI5, stronger effect = lower value 0.996 | locus YOR106W, strain vam3, stronger effect = lower value 1.03 | locus YOR231W, strain MKK1, stronger effect = lower value 1.09 | locus YOR265W, strain rbl2, stronger effect = lower value 1.01 | locus YOR290C, strain snf2, stronger effect = lower value 1.01 | locus YPL051W, strain arl3, stronger effect = lower value 0.994 | locus YPL078C, strain atp4, stronger effect = lower value 1.03 | locus YPL106C, strain sse1, stronger effect = lower value 1.01 | locus YPL240C, strain hsp82, stronger effect = lower value 1.01 | locus YPL256C, strain CLN2, stronger effect = lower value 1.16
active: locus YLR113W, strain HOG1, stronger effect = lower value 1.17 [resistant] | locus YOR270C, strain vph1, stronger effect = lower value 1.27 [resistant]
